Screening results: PubChem, Johns Hopkins Ion Channel Center
ANO1 activ: activates or potentiates the mouse TMEM16A chloride channel; Q8BHY3; HEK293 TMEM16A/YFP-H148Q/I152L, iodide quench fluorescence; hits give low values; hit rate 0.3% among 340,000; B-score at 10 µM;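 active means fluorescence-ratio B-score plate-corrected deviation score at least 3 library SD below zero, with starting fluorescence score within 5 deviations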;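 further: channel opened by trigger with iodide after compound preincubation; score built on the fluorescence ratio of max minus min over baseline; more negative score means more quench and so TMEM16A activation or potentiation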
ANO1 block: mouse TMEM16A channel inhibition, primary screen | Q8BHY3 | HEK293 TMEM16A/YFP iodide influx fluorescence, ionomycin | normalized B-score (activity score, 25-100; higher = stronger inhibition) at 10 µM | hit rate 1.2% among 310,000 | AID 588511;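 active means ratio plate-corrected score three or more library SD toward inhibition, starting fluorescence score within five deviations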;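 further: score derived from kinetic fluorescence span divided by baseline fluorescence per well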
CHT allo act: allosteric activators of human choline transporter CHT. Q9GZV3. CHT-expressing cells, membrane potential dye, choline EC20; hits give high values; LV-AA mutant CHT in HEK293 cells. B-score at 10 µM. hit rate 0.49% among 310,000. AID 488977;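 active means initial fluorescence not abnormally high and integrated response B-score, plate-corrected, over 3 SD above library mean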
CHT inh: inhibitors of human choline transporter CHT | B-score at 10 µM | hit rate 0.86% among 310,000 | CHT-expressing cells, membrane potential dye, choline response; hits give low values;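 active means B-score over 3 SD under the library average, and starting fluorescence ratio not unusually high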;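 further: choline stimulus applied at its EC90 after an EC20 pre-addition; B-score computed on integrated fluorescence ratio after choline addition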
An asterisk follows results filed as active; i = inactive; . = not tested or not shown. Most compounds without a hit are left out; they make up all but 2.3% or so of the library.

SMILES | ANO1 activ | ANO1 block | CHT allo act | CHT inh
COc1cccc(Oc2ccc(N/C=C/C(=O)C(C)(C)C)cc2)c1 | i | 25* | i | i
CCOc1ccc(-n2c(-c3ccc(Br)cc3)c[n+]3c2CCCCC3)cc1 | i | i | i | i
COc1ccccc1CC(=O)Nc1nc(-c2ccc(F)c(F)c2)cs1 | i | i | i | i
CN(C(=O)/C(N=Nc1cccc(C(F)(F)F)c1)=C(\O)C(F)(F)F)c1ccccc1 | i | 100* | i | i
O=C(c1ccccc1)C(Nc1ccccn1)c1ccccc1 (centres undefined) | i | i | i | i
COc1ccccc1C(=O)NC1CCN(C(=O)Nc2ccc(C)cc2)CC1 | i | i | i | i
O=C(Cn1ncc2c3ccccc3n(Cc3ccccc3F)c2c1=O)NC1CC1 | i | i | i | i
Cc1ccc(S(=O)(=O)N2CCN(CCOc3c(Cl)cccc3Cl)CC2)cc1C | i | . | . | .
CCN(CC)c1ccc(C(=C2C=CC(=[N+](CC)CC)C=C2)c2ccc(N(CC)CC)cc2)cc1 | -6.6* | . | . | .
Cc1cc(NCCCn2ccnc2)n2nc(C)c(-c3ccc(Cl)cc3)c2n1 | i | i | i | -5.1*
Cc1ccccc1C(=O)N1CCN(c2ccc(NC(=O)c3ccc4c(c3)OCCO4)cc2)CC1 | i | 25* | i | i
CC1(C)CC(=O)C(C2C3=C(CC(C)(C)CC3=O)Oc3c(Br)cc(Br)cc32)=C(O)C1 (centres undefined) | i | 25* | i | i
CCn1c(=O)c(C(=O)Nc2nc3ccccc3[nH]2)c(O)c2ccccc21 | -7.8* | i | i | i
C#CCOCCOCCOCCNc1nc(N2CCN(C(=O)Cn3cc(CC(C)O)nn3)CC2)nc(N2CCN(C(=O)[C@H]([C@@H](C)CC)n3cc(CCCCN)nn3)CC2)n1 (some centres undefined) | i | . | . | .
Nc1nc(Nc2ccc(Cl)cc2)nc2ccccc12 | i | i | i | -8.3*
CCOc1cc(CNCCc2ccc(S(N)(=O)=O)cc2)ccc1OCc1ccccc1 | i | i | i | i
COc1ccccc1CNc1ccc([N+](=O)[O-])cc1C | i | 25* | i | i
CCCS(=O)(=O)N1CCC(C(=O)NCCCOC(C)C)CC1 | i | i | i | i
CC(C)=CCc1c(O)cc(O)c2c(=O)c(O[C@@H]3O[C@@H](C)[C@H](O)[C@@H](O)[C@H]3O)c(-c3ccc(O)cc3)oc12 | i | i | i | i
c1ccc(OCc2nc(-c3ccncc3)no2)cc1 | i | i | i | i
CSC(=Nc1ccccc1)N=C(SCc1ccccc1)N(C)C | -13* | . | . | .
Cc1nn(S(=O)(=O)c2ccc(Cl)cc2)c(C)c1Sc1ccc([N+](=O)[O-])cc1 | i | i | i | i
COc1ccc(N2CCN(C(=O)[C@@H](NC(=O)c3ccccc3Cl)C(C)C)CC2)cc1 | i | i | i | i
CSc1nnc(-c2sc(-c3ccccc3)nc2C)n1C | i | i | i | i
O=C(Nc1cccc(/C=C/c2ccccn2)c1)c1ccc(-n2cncn2)c([N+](=O)[O-])c1 | i | 25* | i | i
SMILES | ANO1 activ | ANO1 block | CHT allo act | CHT inh
CC(C)=CCc1c(O)cc2c(=O)c3ccc(O)cc3oc2c1O | -7* | i | i | i
Cc1c(NC(=O)Nc2ccc(C(C)(C)C)cc2)c(=O)n(-c2ccccc2)n1C | i | i | i | i
CC(=O)c1ccc(NC(=S)NC(C)c2ccc(Cl)cc2Cl)cc1 (centres undefined) | i | 100* | i | i
C=CCn1c(SCC(=O)Nc2ccc(OC)cc2)nc2c([nH]c3ccccc32)c1=O | i | i | i | i
OC(CN1c2ccccc2Sc2ccccc21)Cn1nnc2ccccc21 (centres undefined) | i | 100* | i | i
Cc1ccccc1OCC(=O)N(Cc1nnc(-c2ccc(Cl)cc2)o1)C(C)C | i | . | . | .
CCc1nnc(NC(=O)CSc2nnc(-c3ccccc3OC)n2-c2ccc(C)cc2)s1 | i | i | i | i
COc1ccc(C=Nc2ccc3[nH]ncc3c2)c(O)c1 | i | i | i | i
C=CCNC(=O)COC(=O)c1ccc(Cl)c(S(N)(=O)=O)c1 | -29* | i | i | i
O=[N+]([O-])c1ccc(C[n+]2cc(-c3ccccc3)n3c2CCCCC3)cc1 | i | i | i | i
